45 molecules from article PMC8159961, “Exploring protein hotspots by optimized fragment pharmacophores” (Nature Communications, 2021) can be followed below.

A number with no mark means an inactive call. No rule for the calls is given here.

Holding throughout (assay): primary screen, binary call; higher = more effect of the substance
One assay has as its target Factor Xa (bovine, UniProt P00743). More on the design: screenings were carried out in duplicate in one independent experiment. To be noted: 200 µM. On the procedure: Protease inhibitory assays were performed in transparent microtiter plates in a final volume of 200 µL with the use of chromogenic substrates. The reaction rates in the absence and in the presence of the inhibitor were measured; screenings were carried out in duplicate in one independent experiment and Ki values were determined in triplicate in two independent experiments.

Another assay has as its target 5-HT6 receptor (human, UniProt P50406). More on the design: hit call from the mean of at least two separate experiments. Particulars: 10 µM.
Another assay concerns the target 5-HT7b receptor (human, UniProt P34969). More on the design: hit call from the mean of at least two separate experiments. Particulars: 10 µM.

Chain of Factor Xa (P00743 41-180 limits assumed): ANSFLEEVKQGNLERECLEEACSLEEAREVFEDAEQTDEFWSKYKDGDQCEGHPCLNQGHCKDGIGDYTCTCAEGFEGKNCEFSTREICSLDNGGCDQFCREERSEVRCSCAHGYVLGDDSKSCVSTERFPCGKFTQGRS
Chain of Factor Xa (P00743 234-492 limits assumed): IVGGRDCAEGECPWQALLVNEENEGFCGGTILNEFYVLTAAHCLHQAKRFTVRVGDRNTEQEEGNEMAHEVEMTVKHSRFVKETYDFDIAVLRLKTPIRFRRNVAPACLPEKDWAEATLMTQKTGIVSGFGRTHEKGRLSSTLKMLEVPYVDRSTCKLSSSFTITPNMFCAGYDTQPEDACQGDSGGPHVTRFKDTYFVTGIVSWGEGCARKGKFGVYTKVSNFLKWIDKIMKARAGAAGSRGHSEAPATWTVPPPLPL
Chain of 5-HT6 receptor (P50406 whole entry, looked up): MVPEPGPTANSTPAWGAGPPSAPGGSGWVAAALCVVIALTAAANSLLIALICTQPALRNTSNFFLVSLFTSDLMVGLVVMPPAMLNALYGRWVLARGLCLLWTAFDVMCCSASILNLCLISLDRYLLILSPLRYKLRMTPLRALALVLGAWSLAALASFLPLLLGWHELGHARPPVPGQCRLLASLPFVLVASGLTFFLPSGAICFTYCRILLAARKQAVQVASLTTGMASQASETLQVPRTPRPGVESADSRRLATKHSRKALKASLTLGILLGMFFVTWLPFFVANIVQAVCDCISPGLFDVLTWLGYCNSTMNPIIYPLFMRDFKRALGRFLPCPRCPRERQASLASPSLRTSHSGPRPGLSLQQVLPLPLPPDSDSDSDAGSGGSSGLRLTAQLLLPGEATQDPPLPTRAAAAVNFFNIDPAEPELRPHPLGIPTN
Chain of 5-HT7b receptor (P34969 whole entry, looked up): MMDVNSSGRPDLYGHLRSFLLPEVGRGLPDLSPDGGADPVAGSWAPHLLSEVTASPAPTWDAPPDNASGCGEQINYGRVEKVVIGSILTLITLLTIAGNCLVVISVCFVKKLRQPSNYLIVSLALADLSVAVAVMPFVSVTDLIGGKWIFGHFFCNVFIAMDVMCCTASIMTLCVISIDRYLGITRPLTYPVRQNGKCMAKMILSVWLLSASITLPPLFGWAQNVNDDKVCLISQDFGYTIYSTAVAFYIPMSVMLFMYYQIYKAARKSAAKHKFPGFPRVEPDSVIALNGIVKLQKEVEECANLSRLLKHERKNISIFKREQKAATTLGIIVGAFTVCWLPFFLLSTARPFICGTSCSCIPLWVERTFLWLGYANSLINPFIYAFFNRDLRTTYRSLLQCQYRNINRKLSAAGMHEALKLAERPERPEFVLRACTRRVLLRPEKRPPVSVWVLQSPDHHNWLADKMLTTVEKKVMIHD

In the case of `NC1CCc2ccccc21` (stereo not drawn), in the assay with Factor Xa, the “Factor Xa” value was 0. For the same molecule, the 5-HT6 with 5-HT6 receptor is 0. In addition, in the assay with 5-HT7b receptor, the 5-HT7 is 0.

On to `O=C1CCC(=O)N(c2ccccc2)N1`, for which the “Factor Xa” value with Factor Xa was 0. Besides, the 5-HT6 with 5-HT6 receptor is 0. Also, the 5-HT7 with 5-HT7b receptor was 0.

Regarding `c1ccc2c(N3CCNCC3)ccnc2c1`, the “Factor Xa” value with Factor Xa is 0. Besides, the 5-HT6 with 5-HT6 receptor was 1 (active). The 5-HT7 with 5-HT7b receptor is 0.

With `O=C(Nc1ccccc1)C1CC1`, the “Factor Xa” value in the assay with Factor Xa is 0. Further, the 5-HT6 in the assay with 5-HT6 receptor is 0. Moreover, the 5-HT7 with 5-HT7b receptor is 0.

With `O=c1[nH]c2c(s1)CCC2`, in the assay with Factor Xa, the “Factor Xa” value was 0. Moreover, the 5-HT6 in the assay with 5-HT6 receptor is 0. Also, the 5-HT7 in the assay with 5-HT7b receptor is 0.

Consider `O=C(O)c1cccc(Nc2ncccn2)c1`, for which, in the assay with Factor Xa, the “Factor Xa” value is 0. In addition, the 5-HT6 in the assay with 5-HT6 receptor was 1 (active). Also, in the assay with 5-HT7b receptor, the 5-HT7 is 0.

`CN(C)c1cc(CN)ccn1`: the “Factor Xa” value with Factor Xa is 0. In addition, the 5-HT6 with 5-HT6 receptor was 0. In the assay with 5-HT7b receptor, the 5-HT7 was 0.

Consider `CCn1cnc2ccccc21`, for which the “Factor Xa” value in the assay with Factor Xa was 0. In addition, the 5-HT6 with 5-HT6 receptor was 0. The 5-HT7 with 5-HT7b receptor is 0.

`Fc1ccc(CC2CCCNC2)cc1` (stereo not drawn): the “Factor Xa” value in the assay with Factor Xa was 0. Also, in the assay with 5-HT6 receptor, the 5-HT6 is 0. The 5-HT7 in the assay with 5-HT7b receptor was 0.

For the molecule `c1ccc(-c2ccncc2)cc1`, the “Factor Xa” value with Factor Xa was 0. Moreover, the 5-HT6 with 5-HT6 receptor is 0. Moreover, the 5-HT7 in the assay with 5-HT7b receptor is 0.

Regarding `Cc1cnc(C(F)(F)F)cn1`, the “Factor Xa” value with Factor Xa was 0. In addition, the 5-HT6 with 5-HT6 receptor is 0. Further, the 5-HT7 with 5-HT7b receptor was 0.

Take `Cc1ccc(C)n1Cc1ccccc1Cl`: the “Factor Xa” value with Factor Xa is 0. Also, the 5-HT6 with 5-HT6 receptor was 0. Further, the 5-HT7 with 5-HT7b receptor was 0.

In the case of `CC1C(=O)NC(=O)N1c1ccc(Cl)cc1` (stereo not drawn), the “Factor Xa” value in the assay with Factor Xa was 0. Also, in the assay with 5-HT6 receptor, the 5-HT6 is 0. Moreover, the 5-HT7 with 5-HT7b receptor is 0.

On to `CC1CCc2sc(C(=O)O)cc2C1` (stereo not drawn), for which the “Factor Xa” value in the assay with Factor Xa was 0. In addition, the 5-HT6 in the assay with 5-HT6 receptor was 0. Besides, the 5-HT7 in the assay with 5-HT7b receptor is 0.

On to `Oc1cnc(-c2ccccc2)nc1`, for which the “Factor Xa” value in the assay with Factor Xa is 0. The 5-HT6 with 5-HT6 receptor was 0. Also, the 5-HT7 in the assay with 5-HT7b receptor is 0.

As to `c1ccc2sc(N3CCNCC3)nc2c1`, the “Factor Xa” value in the assay with Factor Xa is 0. In addition, in the assay with 5-HT6 receptor, the 5-HT6 was 0. Also, in the assay with 5-HT7b receptor, the 5-HT7 was 0.

For the molecule `CCCN1C(=O)CC(=O)NC1=S`, the “Factor Xa” value in the assay with Factor Xa is 0. For the same molecule, the 5-HT6 with 5-HT6 receptor is 0. In addition, the 5-HT7 with 5-HT7b receptor was 0.

Regarding `CC(CN)N1CCc2sccc2C1` (stereo not drawn), the “Factor Xa” value in the assay with Factor Xa is 0. Also, the 5-HT6 with 5-HT6 receptor was 0. Also, the 5-HT7 with 5-HT7b receptor was 0.

Turning to `CN1CC(=O)NC1=O`, the “Factor Xa” value in the assay with Factor Xa was 0. For the same molecule, the 5-HT6 with 5-HT6 receptor was 0. In the assay with 5-HT7b receptor, the 5-HT7 is 0.

With `Nc1nnc(-c2cccs2)[nH]1`, in the assay with Factor Xa, the “Factor Xa” value was 0. Also, the 5-HT6 in the assay with 5-HT6 receptor is 1 (active). Also, the 5-HT7 in the assay with 5-HT7b receptor was 0.

For the molecule `N[C@H]1c2ccccc2C[C@H]1CO`, the “Factor Xa” value in the assay with Factor Xa was 0. Moreover, in the assay with 5-HT6 receptor, the 5-HT6 is 0. Also, the 5-HT7 with 5-HT7b receptor is 0.

On to `COc1ccccc1N1CCNCC1`, for which the “Factor Xa” value with Factor Xa was 0. In addition, the 5-HT6 with 5-HT6 receptor was 1 (active). In the assay with 5-HT7b receptor, the 5-HT7 is 1 (active).

For `O=C1CCCc2occc21`, in the assay with Factor Xa, the “Factor Xa” value is 0. In addition, the 5-HT6 with 5-HT6 receptor is 0. The 5-HT7 with 5-HT7b receptor is 0.

Turning to `c1cnc2c(c1)NCCC2`, the “Factor Xa” value with Factor Xa is 0. Moreover, the 5-HT6 with 5-HT6 receptor was 0. The 5-HT7 with 5-HT7b receptor is 0.

Turning to `Cc1ccc(-c2ccc(O)cc2)cc1`, the “Factor Xa” value with Factor Xa is 0. In addition, in the assay with 5-HT6 receptor, the 5-HT6 is 0. Also, in the assay with 5-HT7b receptor, the 5-HT7 was 0.

As to `N#Cc1ccc(C(=O)N2CCOCC2)cc1`, in the assay with Factor Xa, the “Factor Xa” value was 0. For the same molecule, the 5-HT6 with 5-HT6 receptor is 0. Besides, the 5-HT7 in the assay with 5-HT7b receptor is 0.

For the molecule `O=C(c1ccccc1F)N1CCNCC1`, the “Factor Xa” value with Factor Xa was 1 (active). Moreover, the 5-HT6 with 5-HT6 receptor is 0. For the same molecule, the 5-HT7 with 5-HT7b receptor is 0.

For `Cc1cc(-c2ccccc2)n[nH]1`, the “Factor Xa” value with Factor Xa is 0. Moreover, the 5-HT6 in the assay with 5-HT6 receptor is 0. For the same molecule, the 5-HT7 with 5-HT7b receptor is 0.

As for `O=C1CCN(c2ccncc2)CC1`, the “Factor Xa” value in the assay with Factor Xa is 0. Besides, the 5-HT6 with 5-HT6 receptor is 0. Also, the 5-HT7 with 5-HT7b receptor is 0.

For the molecule `COc1ccc(CN2CCNCC2)cc1F`, the “Factor Xa” value with Factor Xa was 0. Further, the 5-HT6 with 5-HT6 receptor is 0. Further, the 5-HT7 with 5-HT7b receptor is 0.

In the case of `Cc1cc(N)no1`, in the assay with Factor Xa, the “Factor Xa” value was 0. For the same molecule, the 5-HT6 with 5-HT6 receptor was 0. Further, the 5-HT7 with 5-HT7b receptor was 0.

`O=C1CSC(Nc2ccc(F)cc2)=N1`: the “Factor Xa” value in the assay with Factor Xa was 0. Also, the 5-HT6 in the assay with 5-HT6 receptor was 0. Moreover, the 5-HT7 with 5-HT7b receptor is 0.

Consider `Oc1ccccc1N1CCCCC1`, for which, in the assay with Factor Xa, the “Factor Xa” value was 1 (active). In the assay with 5-HT6 receptor, the 5-HT6 is 1 (active). Further, the 5-HT7 with 5-HT7b receptor is 0.

In the case of `Fc1ccc2c(C3CCNCC3)c[nH]c2c1`, the “Factor Xa” value with Factor Xa was 0. The 5-HT6 in the assay with 5-HT6 receptor is 1 (active). Further, the 5-HT7 with 5-HT7b receptor was 1 (active).

As for `COc1ccccc1C1CCNCC1`, in the assay with Factor Xa, the “Factor Xa” value is 0. In addition, the 5-HT6 with 5-HT6 receptor was 1 (active). For the same molecule, the 5-HT7 in the assay with 5-HT7b receptor is 1 (active).

For `Cn1c(N)nc2ccccc21`, the “Factor Xa” value with Factor Xa is 1 (active). Also, the 5-HT6 with 5-HT6 receptor was 0. Further, the 5-HT7 with 5-HT7b receptor was 0.

For `FC1(F)CNCC(F)(F)O1`, the “Factor Xa” value with Factor Xa was 0. Besides, in the assay with 5-HT6 receptor, the 5-HT6 was 0. Further, the 5-HT7 with 5-HT7b receptor is 0.

For `N#Cc1ccc2ncsc2c1`, in the assay with Factor Xa, the “Factor Xa” value was 0. For the same molecule, the 5-HT6 in the assay with 5-HT6 receptor was 0. Moreover, the 5-HT7 with 5-HT7b receptor is 0.

For `CCc1nccn1CC(=O)O`, the “Factor Xa” value in the assay with Factor Xa is 0. Besides, in the assay with 5-HT6 receptor, the 5-HT6 was 0. Besides, the 5-HT7 with 5-HT7b receptor was 0.

As to `NC(=O)N1CCC(C(=O)O)CC1`, the “Factor Xa” value with Factor Xa was 0. The 5-HT6 with 5-HT6 receptor was 0. Further, in the assay with 5-HT7b receptor, the 5-HT7 is 0.

With `O=C1NC2(CCCC2)Nc2ccccc21`, the “Factor Xa” value with Factor Xa is 0. For the same molecule, in the assay with 5-HT6 receptor, the 5-HT6 is 0. In addition, the 5-HT7 with 5-HT7b receptor is 0.

Turning to `CC1(C)OC(=O)c2cc(Br)c(O)cc2O1`, the “Factor Xa” value in the assay with Factor Xa is 0. Also, the 5-HT6 with 5-HT6 receptor was 1 (active). The 5-HT7 with 5-HT7b receptor was 0.

With `c1ccc2oc(C3CCCNC3)nc2c1` (stereo not drawn), the “Factor Xa” value in the assay with Factor Xa is 0. The 5-HT6 with 5-HT6 receptor was 0. For the same molecule, in the assay with 5-HT7b receptor, the 5-HT7 was 0.

Consider `O=C(CN1CCNCC1)c1ccccc1`, for which the “Factor Xa” value in the assay with Factor Xa was 0. For the same molecule, the 5-HT6 with 5-HT6 receptor was 0. Also, the 5-HT7 in the assay with 5-HT7b receptor was 0.

Regarding `CS(=O)(=O)c1ccc(N2CCNCC2)cc1`, in the assay with Factor Xa, the “Factor Xa” value was 0. Further, the 5-HT6 in the assay with 5-HT6 receptor was 0. The 5-HT7 with 5-HT7b receptor is 0.
